Results on five compounds are retold here after PubChem BioAssay (NCATS).

The structures appear in SMILES notation. Inconclusive results are not listed. Calls of active or inactive are those of the source. Unless noted, calls follow the shape of the dose curve; as a rule, active = well fitted curve in the direction sought with a large enough effect; inconclusive = small, poorly fitted or top-dose-only effect, or another doubt; inactive = no such curve, though single readings can be large; an effect the other way counts as inactive or inconclusive. Where only a bound is given, the exact number is not on record here.

For assay [1], the target named is Lysosomal acid glucosylceramidase (Homo sapiens) (UniProt P04062). The experiment in a line: Glucocerebrosidase-p2 (AID 348; in the data active = potency below about 10 µM; also: potency is read from the fitted curve at half-maximal effect). Particulars: purified GBA, blue fluorogenic substrate, 40 min. Put shortly: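 Normal human glucocerebrosidase (0.2 nM) with blue fluorogenic substrate (80 uM final) in citrate/phosphate pH 5.9 with 10mM sodium taurocholate, 0.01% tween-20; 40 min RT, NaOH/glycine stop; fluorescence Ex 365/Em 440; AC50 from a titration from 0.6 nM upwards.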
Lysosomal acid glucosylceramidase (Homo sapiens), sequence (P04062 whole entry, looked up): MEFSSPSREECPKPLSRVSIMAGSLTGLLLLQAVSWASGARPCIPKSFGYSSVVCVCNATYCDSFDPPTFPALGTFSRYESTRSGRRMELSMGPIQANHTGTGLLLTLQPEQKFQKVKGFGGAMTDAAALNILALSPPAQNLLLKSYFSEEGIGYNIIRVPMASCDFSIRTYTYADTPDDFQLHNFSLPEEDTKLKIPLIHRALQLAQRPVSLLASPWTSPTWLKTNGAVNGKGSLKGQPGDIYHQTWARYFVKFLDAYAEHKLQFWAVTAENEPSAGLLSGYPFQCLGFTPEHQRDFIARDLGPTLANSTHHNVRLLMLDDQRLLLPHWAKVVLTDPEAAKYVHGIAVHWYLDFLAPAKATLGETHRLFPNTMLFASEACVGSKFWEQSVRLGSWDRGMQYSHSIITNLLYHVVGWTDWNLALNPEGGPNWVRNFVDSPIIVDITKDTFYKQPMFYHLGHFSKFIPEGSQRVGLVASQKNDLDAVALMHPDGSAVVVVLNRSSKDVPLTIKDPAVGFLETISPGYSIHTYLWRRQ

In assay [2] the target is Cytochrome P450 1A2 (Homo sapiens) (UniProt P05177). Put plainly: p450-cyp1a2 (AID 410; calls by dose curve; also: potency is read from the fitted curve at half-maximal effect). Put shortly:
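Read-out is luminescence from luciferin produced by CYP1A2 demethylation of Luciferin-ME (100uM, at Km). Detection reagent stopped the 60 min NADPH-dependent reaction; signals were normalized to 57 uM furafylline.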

Assay [3] can be described thus: NFAT Signaling Pathway (AID 444; active = well fitted curve in either direction with a large enough effect, not every such curve was filed as active;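 also: carbachol stimulus at about its EC50 of 1 µM final; % is scaled to controls: 0 for no effect and ±100 for the full control effect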). Particulars: Jurkat NFAT-bla M1, carbachol, beta-lactamase ratio, 5 h; at 7.69 µM (top of the series) unless noted. Put shortly:
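Jurkat cells with NFAT-driven β-lactamase reporter and co-expressed M1 receptor, stimulated with carbachol (final 1 uM, ~EC50), compound titration, 5 h at 37 °C. CCF4 loaded 1 h at RT; 460/530 nm ratio gave %activity and AC50.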

Assay [4] can be described thus: Stat Signaling Pathway (AID 446; active = well fitted curve in either direction with a large enough effect, not every such curve was filed as active;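 also: ME-180 cervical cancer cells given 40 pM IL-6 alongside compound; SIE-controlled beta-lactamase reporter measured as 460/530 nm FRET emission ratio; % is scaled to controls: 0 for no effect and ±100 for the full control effect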). Particulars: ME-180 SIE beta-lactamase reporter, IL-6 stimulated, 5 h; at 7.69 µM (top of the series) unless noted. The method in brief:
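Overnight-plated ME-180 cells bearing a STAT Inducible Element beta-lactamase reporter; 5 h co-exposure to compound and 40 pM IL-6; values normalized to 300 pM IL-6 and 125 nM JAK inhibitor controls.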

Assay [5] has as its target Glucocorticoid receptor (Homo sapiens) (UniProt P04150). The experiment in a line: GR-GFP Redistribution (AID 450;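 active = compounds whose dose series gives a full or clear partial fitted curve of increased nuclear translocation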; also: potency is read from the fitted curve at half-maximal effect). Particulars: U2OS GR-GFP nuclear translocation, laser cytometry, 2 h.
Assay [6] shares this target. The experiment in a line: GR-EFC Redistribution (AID 451; calls by dose curve; also: potency is read from the fitted curve at half-maximal effect). Particulars: CHO-K1 GR-EFC translocation, beta-gal luminescence, 2 h. Put shortly: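 CHO-K1 cells expressing nuclear EA and GR-ED fragments of b-gal; compounds titrated up to 46 uM final, 2 h at 37 C. GR nuclear translocation read as complemented b-gal luminescence after 1 h RT detection.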
For assay [7], the target named is Mitogen-activated protein kinase 10 (Mus musculus) (UniProt Q61831). Put plainly: JNK3 AlphaScreen Assay (AID 530; active = well fitted curve in either direction with a large enough effect, not every such curve was filed as active;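 also: kinase came from lysate of stimulated human HepG2 cells; signal reports phosphorylation of biotinylated GST-cJun 1-79 at Ser73 with 10 µM ATP; % is scaled to controls: 0 for no effect and ±100 for the full control effect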). Put shortly:
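HepG2 lysate (IL-1b/TNFa pre-activated) + biotin-GST-cJun 1-79 + anti-pSer73 cJun; cpd titration, 15 min RT; ATP 10 uM start; Tris pH 7.6, MgCl2, DTT, vanadate; beads in EDTA buffer; AlphaScreen.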
On the technique in general: Bead proximity is the source of the signal in Alpha formats.

Assay [8] deals with 3',5'-cyclic-AMP phosphodiesterase 4B (Homo sapiens) (UniProt Q07343). Put plainly: qHTS Assay for Inhibitors of PDE-IV (AID 607; active = well fitted activation curve with a large enough effect in the main read-out, with a control signal flat, not every such curve was filed as active; also: % of control where 0% means no effect). Put shortly: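 Live HEK293 cells with a modified cyclic nucleotide-gated (CNG) channel report intracellular cAMP via membrane-potential dye fluorescence (ex 535/em 590 nm). Endogenous PDE-IV was targeted. Compounds were tested at up to 22.9 uM final; RO 20-1724 100 uM served as control.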

Assay [9] concerns the target Cytochrome P450 3A4 (Homo sapiens) (UniProt P08684). Put plainly: qHTS Assay for Inhibitors and Substrates of Cytochrome P450 3A4 (AID 884). Also: nearly all actives have a fitted effect of over 50% in size. Also: potency is read from the fitted curve at half-maximal effect. The method in brief:
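Luminescent readout of luciferin produced by CYP3A4 (20 nM) dealkylation of Luciferin-PPXE, 25 uM (its KM). NADPH-driven reaction ran 60 min at RT after 10 min compound preincubation; data scaled to 57 uM ketoconazole as 100% inhibition.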

The target is the same in assay [10]. The experiment in a line: qHTS Assay for Activators of Cytochrome P450 3A4 (AID 885). Also: nearly all actives have a fitted effect of over 65% in size. The method in brief: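 Using 20nM recombinant human CYP3A4 in potassium phosphate (200mM), substrate Luciferin-PPXE at 25uM, luminescent luciferin detection followed a 60-min RT NADPH reaction; data scaled to 57 uM ketoconazole.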
Background: qHTS replaces the single test concentration by a dilution series.

Assay [11] can be described thus: qHTS Assay for Lipid Storage Modulators (AID 1519; calls by dose curve). Particulars: Drosophila S3 cells, BODIPY lipid droplet/cell ratio, laser cytometry, cells loaded with oleic acid; for activity change, negative = inhibition: at 57.5 µM (top of the series). The method in brief:
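Cells seeded at 5,000 per well were treated with compounds over a concentration series and loaded with oleic acid (400 uM, as added). Lipid droplet fluorescence (488 nm excitation, 500-530 nm channel) was read by laser-scanning cytometry and normalized to 20 uM Triacsin C.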

For assay [12], the target named is Rap guanine nucleotide exchange factor 3 (Homo sapiens) (UniProt O95398). Put plainly: Confirmatory qHTS for antagonist of cAMP-regulated guanine nucleotide exchange factor 3 (EPAC1) (AID 1645880). Also: nearly all actives have a fitted effect of over 55% in size. Also: potency is read from the fitted curve at half-maximal effect.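 As to activity, negative = inhibition: plate controls were DMSO only for no effect and full effect of the ATA control for full effect.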 Put shortly: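 Released BODIPY-GDP fluoresces less than Rap1-bound BODIPY-GDP; the signal is followed at 480/540 nm at 5-min intervals over 30 min, after 5 min at room temperature. Reactions contain 100 nM EPAC1, 250 nM RAP1B-BODIPY-GDP and 50 uM GDP; results are normalized to ATA and DMSO.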
Rap guanine nucleotide exchange factor 3 (Homo sapiens), sequence (O95398 whole entry, looked up): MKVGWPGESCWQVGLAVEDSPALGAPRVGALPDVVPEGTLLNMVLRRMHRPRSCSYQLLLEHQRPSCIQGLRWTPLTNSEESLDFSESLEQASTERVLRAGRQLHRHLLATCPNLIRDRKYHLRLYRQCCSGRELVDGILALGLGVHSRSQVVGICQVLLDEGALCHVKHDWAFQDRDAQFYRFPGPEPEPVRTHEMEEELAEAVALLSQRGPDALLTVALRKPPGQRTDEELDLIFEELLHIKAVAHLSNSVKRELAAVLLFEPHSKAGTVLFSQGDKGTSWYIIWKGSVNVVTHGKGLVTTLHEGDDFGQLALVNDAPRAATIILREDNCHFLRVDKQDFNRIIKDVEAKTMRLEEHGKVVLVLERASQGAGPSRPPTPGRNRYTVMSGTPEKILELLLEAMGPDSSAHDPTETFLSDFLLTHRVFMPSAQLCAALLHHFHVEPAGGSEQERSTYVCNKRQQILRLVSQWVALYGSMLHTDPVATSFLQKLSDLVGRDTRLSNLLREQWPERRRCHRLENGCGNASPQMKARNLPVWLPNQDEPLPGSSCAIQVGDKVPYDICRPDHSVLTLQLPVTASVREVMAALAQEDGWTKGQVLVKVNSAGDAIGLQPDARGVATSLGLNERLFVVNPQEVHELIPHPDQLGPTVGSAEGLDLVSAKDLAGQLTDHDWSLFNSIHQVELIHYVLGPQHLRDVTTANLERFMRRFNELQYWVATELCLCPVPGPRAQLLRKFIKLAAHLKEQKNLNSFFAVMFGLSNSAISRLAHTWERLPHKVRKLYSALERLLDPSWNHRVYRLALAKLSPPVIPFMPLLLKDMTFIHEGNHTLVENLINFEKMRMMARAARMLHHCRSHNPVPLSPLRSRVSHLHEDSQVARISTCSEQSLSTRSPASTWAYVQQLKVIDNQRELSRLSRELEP

Assay [13] has the same target. Put plainly: Confirmatory qHTS for agonist of cAMP-regulated guanine nucleotide exchange factor 3 (EPAC1) (AID 1645881). Also: nearly all actives have a fitted effect of over 75% in size. Also: potency is read from the fitted curve at half-maximal effect.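 As to activation: EPAC1 catalysed release of BODIPY-GDP from Rap1B seen as fluorescence loss.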
Assay [14] has as its target Rap guanine nucleotide exchange factor 4 (Homo sapiens) (UniProt Q8WZA2). The experiment in a line: Confirmatory qHTS for agonist of cAMP-regulated guanine nucleotide exchange factor 4 (EPAC2) (AID 1645884).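 Also: nucleotide exchange releases bodipy-GDP from Rap1 and this lowers its fluorescence; nearly all actives have a fitted effect of over 65% in size.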 Also: potency is read from the fitted curve at half-maximal effect.
Assay [15] has the same target. Put plainly: Confirmatory qHTS for antagonist of cAMP-regulated guanine nucleotide exchange factor 4 (EPAC2) (AID 1645885). Also: nearly all actives have a fitted effect of over 25% in size. Also: potency is read from the fitted curve at half-maximal effect.
Assay [16] is described as follows: AP1 Signaling Pathway (AID 357; active = well fitted curve in either direction with a large enough effect, not every such curve was filed as active;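 also: ME-180 reporter cells stimulated with EGF at its EC50 level; % is scaled to controls: 0 for no effect and ±100 for the full control effect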). Particulars: ME-180 (cervical carcinoma) AP-1-bla reporter, EGF-induced, beta-lactamase ratio, 5 h; at 7.69 µM (top of the series) unless noted. The method in brief: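 Titration-series screen for positive or negative modulators of EC50 EGF-induced signaling in ME-180 cells carrying an AP-1-driven beta-lactamase reporter. After 5 hours at 37 degrees Celsius, CCF4 460nm/530nm emission ratio gave %Activity; AC50 values derived.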

The nature of assay [17]: Confirmation and Secondary Assay for Modulators of Hemoglobin Beta Chain Splicing at IVS2 654 locus (AID 910).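 Also: HeLa cells stably carrying EGFP split by mutant beta-globin IVS2-654 intron; % of control where 0% means no effect.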 Put shortly:
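HeLa cells stably expressing EGFP interrupted by β-globin IVS2-654 intron, seeded overnight in Opti-MEM/2% FCS, then treated 2 days at 37 °C. Restored splicing read as total peak GFP intensity per well by laser scanning cytometry (488 nm excitation, 500–520 nm emission); 500 nM antisense PNA as control.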

Assay [18] can be described thus: Confirmation and Secondary Assay for Modulators of Hemoglobin Beta Chain Splicing at IVS2 705 locus (AID 930).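 Also: HeLa cells stably expressing the EGFP-705 splicing reporter; GFP fluorescence per well restored by corrected splicing of the IVS2-705 intron in EGFP; % of control where 0% means no effect.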 The method in brief: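 Stable HeLa line with EGFP disrupted by mutant beta-globin intron 2 (705). Overnight attachment, then 2 days of compound at 37C, 5% CO2. Signal: peak GFP intensity summed over objects 5-250 µm.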
Assay [19] deals with Ubiquitin carboxyl-terminal hydrolase 1 (Homo sapiens) (UniProt O94782). Put plainly: Inhibitors of USP1/UAF1: Pilot qHTS (AID 504865). Also: nearly all actives have a fitted effect of over 35% in size. Also: potency is read from the fitted curve at half-maximal effect. Put shortly:
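USP1/UAF1 complex at 1 nM preincubated 15 min at room temperature with compound, then Ub-Rho substrate added at 150 nM final. Fluorescence (480/540 nm) read kinetically in 50 mM HEPES pH 7.8, 0.5 mM EDTA, 1 mM TCEP, 0.1 mg/ml BSA, 0.01% Tween-20.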

Where [20] appears, read: measured here: cell count channel max response.
Setting [21] is: measured here: lipid channel max response.

Glucocorticoid receptor (Homo sapiens), sequence (P04150 whole entry, looked up, the tested form may be a part): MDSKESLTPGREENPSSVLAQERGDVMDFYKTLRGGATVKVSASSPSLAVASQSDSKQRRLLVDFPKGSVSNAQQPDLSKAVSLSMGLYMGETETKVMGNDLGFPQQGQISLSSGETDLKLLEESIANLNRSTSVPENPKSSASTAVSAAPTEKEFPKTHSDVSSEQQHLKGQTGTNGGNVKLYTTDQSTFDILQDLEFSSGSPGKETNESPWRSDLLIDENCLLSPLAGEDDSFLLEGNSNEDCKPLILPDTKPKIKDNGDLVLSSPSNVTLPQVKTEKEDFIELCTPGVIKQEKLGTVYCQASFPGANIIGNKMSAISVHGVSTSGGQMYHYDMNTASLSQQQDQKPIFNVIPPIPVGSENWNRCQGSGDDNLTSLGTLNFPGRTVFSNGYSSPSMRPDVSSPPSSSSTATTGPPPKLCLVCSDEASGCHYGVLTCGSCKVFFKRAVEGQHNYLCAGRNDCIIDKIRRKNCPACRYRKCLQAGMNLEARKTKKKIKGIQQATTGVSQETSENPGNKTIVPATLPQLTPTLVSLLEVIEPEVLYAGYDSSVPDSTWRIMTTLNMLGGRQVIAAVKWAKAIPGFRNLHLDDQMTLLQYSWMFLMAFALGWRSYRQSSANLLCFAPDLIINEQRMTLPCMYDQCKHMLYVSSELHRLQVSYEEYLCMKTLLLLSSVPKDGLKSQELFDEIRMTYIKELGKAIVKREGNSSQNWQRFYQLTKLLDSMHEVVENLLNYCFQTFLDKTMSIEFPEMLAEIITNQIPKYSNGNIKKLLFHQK
Cytochrome P450 3A4 (Homo sapiens), sequence (P08684 whole entry, looked up): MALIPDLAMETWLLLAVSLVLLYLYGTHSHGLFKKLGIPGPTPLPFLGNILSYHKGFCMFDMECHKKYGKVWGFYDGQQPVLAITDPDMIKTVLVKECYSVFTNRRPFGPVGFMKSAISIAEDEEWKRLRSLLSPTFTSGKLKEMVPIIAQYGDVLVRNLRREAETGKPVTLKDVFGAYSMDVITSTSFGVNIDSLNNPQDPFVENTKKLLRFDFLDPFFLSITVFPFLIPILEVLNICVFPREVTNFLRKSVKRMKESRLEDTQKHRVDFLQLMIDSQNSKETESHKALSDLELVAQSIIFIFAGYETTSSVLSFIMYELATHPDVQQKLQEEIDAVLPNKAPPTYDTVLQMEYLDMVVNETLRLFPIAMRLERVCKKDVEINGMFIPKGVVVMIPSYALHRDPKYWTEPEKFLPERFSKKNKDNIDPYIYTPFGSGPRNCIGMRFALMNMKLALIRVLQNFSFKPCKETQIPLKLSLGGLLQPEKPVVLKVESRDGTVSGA
Cytochrome P450 1A2 (Homo sapiens), sequence (P05177 whole entry, looked up): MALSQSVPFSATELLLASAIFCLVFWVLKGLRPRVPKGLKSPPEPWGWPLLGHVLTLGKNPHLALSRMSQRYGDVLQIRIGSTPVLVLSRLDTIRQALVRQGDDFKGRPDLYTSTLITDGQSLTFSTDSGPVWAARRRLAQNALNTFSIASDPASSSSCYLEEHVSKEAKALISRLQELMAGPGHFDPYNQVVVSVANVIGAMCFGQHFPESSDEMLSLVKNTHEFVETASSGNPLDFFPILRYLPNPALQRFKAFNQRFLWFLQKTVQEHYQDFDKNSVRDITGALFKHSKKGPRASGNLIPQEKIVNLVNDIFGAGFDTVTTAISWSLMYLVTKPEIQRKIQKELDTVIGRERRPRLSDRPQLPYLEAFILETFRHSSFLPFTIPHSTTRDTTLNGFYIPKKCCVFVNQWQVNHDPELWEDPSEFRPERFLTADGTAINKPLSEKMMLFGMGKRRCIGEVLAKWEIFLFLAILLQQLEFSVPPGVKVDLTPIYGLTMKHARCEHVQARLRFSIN
Rap guanine nucleotide exchange factor 4 (Homo sapiens), sequence (Q8WZA2 whole entry, looked up): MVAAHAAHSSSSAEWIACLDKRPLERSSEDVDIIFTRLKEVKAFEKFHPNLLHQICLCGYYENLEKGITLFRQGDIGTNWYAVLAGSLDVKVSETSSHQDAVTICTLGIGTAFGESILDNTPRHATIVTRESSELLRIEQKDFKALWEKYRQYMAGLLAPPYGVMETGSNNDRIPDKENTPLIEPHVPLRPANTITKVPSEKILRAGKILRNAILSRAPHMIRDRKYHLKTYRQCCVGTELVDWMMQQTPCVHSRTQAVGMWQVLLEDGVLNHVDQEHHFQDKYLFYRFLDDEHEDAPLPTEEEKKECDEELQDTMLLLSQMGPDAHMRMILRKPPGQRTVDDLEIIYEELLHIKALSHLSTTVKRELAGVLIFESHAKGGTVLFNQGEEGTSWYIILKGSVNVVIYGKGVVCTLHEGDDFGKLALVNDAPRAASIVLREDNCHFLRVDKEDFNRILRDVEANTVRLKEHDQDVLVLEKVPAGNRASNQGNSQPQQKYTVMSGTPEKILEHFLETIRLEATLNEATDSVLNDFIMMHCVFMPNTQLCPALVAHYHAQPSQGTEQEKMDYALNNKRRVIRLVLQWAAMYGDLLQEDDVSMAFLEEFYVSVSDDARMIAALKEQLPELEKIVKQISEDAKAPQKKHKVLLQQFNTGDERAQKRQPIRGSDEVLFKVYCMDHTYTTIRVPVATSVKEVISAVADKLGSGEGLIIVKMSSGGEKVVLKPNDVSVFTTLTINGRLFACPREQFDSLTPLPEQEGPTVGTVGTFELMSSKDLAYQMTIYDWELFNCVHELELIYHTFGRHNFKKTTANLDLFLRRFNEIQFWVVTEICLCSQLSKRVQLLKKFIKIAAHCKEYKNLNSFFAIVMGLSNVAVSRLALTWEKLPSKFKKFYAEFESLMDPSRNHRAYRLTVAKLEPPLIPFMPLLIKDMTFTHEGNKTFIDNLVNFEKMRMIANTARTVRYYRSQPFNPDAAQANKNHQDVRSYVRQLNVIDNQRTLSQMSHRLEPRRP
Ubiquitin carboxyl-terminal hydrolase 1 (Homo sapiens), sequence (O94782 whole entry, looked up): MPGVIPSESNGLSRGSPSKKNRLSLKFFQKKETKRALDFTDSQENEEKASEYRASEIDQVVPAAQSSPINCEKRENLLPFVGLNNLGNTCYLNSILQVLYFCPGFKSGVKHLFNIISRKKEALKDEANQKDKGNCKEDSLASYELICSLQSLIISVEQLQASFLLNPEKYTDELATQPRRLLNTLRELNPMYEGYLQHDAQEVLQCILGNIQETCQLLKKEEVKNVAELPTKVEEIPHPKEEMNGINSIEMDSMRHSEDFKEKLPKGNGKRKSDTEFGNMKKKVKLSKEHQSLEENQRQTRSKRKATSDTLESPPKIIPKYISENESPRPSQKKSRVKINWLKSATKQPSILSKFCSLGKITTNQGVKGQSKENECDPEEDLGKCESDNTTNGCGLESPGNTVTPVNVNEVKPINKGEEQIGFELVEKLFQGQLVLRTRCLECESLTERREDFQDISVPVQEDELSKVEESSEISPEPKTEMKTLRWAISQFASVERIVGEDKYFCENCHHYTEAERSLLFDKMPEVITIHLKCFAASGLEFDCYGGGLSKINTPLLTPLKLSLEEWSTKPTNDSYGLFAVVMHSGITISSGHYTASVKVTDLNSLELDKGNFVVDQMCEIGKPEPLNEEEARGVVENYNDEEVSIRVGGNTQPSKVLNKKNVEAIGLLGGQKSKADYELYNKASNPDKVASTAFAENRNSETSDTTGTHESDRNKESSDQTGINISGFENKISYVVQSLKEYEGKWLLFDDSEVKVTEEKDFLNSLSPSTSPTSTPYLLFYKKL

Take `COc1ccc(-c2nc3cnc(Nc4cccc(OC)c4)nc3n(CCC#N)c2=O)cc1`: the Potency in [1] is > 11.4 µM (inactive); in assay [2], 6.31 µM (active); in [5], > 9.22 µM (inactive); in [6], > 46 µM (inactive); in [9], 3.98 µM (active); in assay [13], 70.6 µM (active). Also, the Potency in [14] is 70.6 µM (active). Further, the activity change, negative = inhibition was -19.2% (inactive) in assay [3] and -18.1% (inactive) in assay [11]. The activity, negative = inhibition in assay [4] was -10% (inactive). Besides, the Potency result in assay [7], in [8], in assay [10], in [12] and in [15] was “inactive” each time. Besides, the max response in assay [11] (setting [20]) is 16.5%; in assay [11] (setting [21]), -2.36%.

In the case of `CN(Cc1ccco1)c1nc(-c2cccc(C#N)c2)nc2ccccc12`, the Potency in assay [1] was > 11.4 µM (inactive); in [2] it was 0.1 µM (active); in assay [5] it was > 46 µM (inactive); in assay [6], > 46 µM (inactive). For the same compound, the activity change, negative = inhibition in [16] is 6.74% (inactive); in [11] it was 10.1% (inactive). Also, the activity, negative = inhibition in [4] was 12.3% (inactive). In addition, the Potency entry in assay [10], in assay [17], in [12], in assay [13], in [14] and in assay [15] was “inactive” throughout. Moreover, the call in [18] was inactive. Besides, the figures for the max response in assay [11] (setting [20]) and in [11] (setting [21]) were 1.16% and 12.8%, respectively.

Turning to `CC(=O)OC1CC2C(C)(C)CCC(=O)[C@@]2(C)C2CC[C@@]3(C)C(c4ccoc4)OC(=O)C4OC43[C@]12C` (some centres undefined), the Potency result in [9], in [19], in [12], in assay [13], in assay [14] and in assay [15] was “inactive” in each case. The result in assay [18] was inactive. The activity change, negative = inhibition in [11] is 2.56% (inactive). In addition, the values for the max response in [11] (setting [20]) and in [11] (setting [21]) were 0.203% and 3.26%, respectively.

With `N#C/C(=C\c1ccc(O)c(O)c1)C(=O)NCCCCc1ccccc1`, the Potency in assay [5] is > 46 µM (inactive); in assay [6] it was > 46 µM (inactive); in [19] it was 35.5 µM (active); in [12], 15.7 µM (active). Moreover, in [11], the activity change, negative = inhibition is -2.23% (inactive). Also, the max response in assay [11] (setting [20]) came out at 21.1%; in assay [11] (setting [21]), 17.3%. The Potency result in assay [13] and in [14] was “inactive” throughout.

Take `COc1cccc(-c2cncnc2NCc2ccc(OC)cc2OC)c1`: the Potency in [1] is > 11.4 µM (inactive); in [2], 3.98 µM (active); in assay [5] it was > 46 µM (inactive); in [6] it was > 46 µM (inactive); in [9], 0.501 µM (active); in [15] it was 44.1 µM (active). Besides, the activity change, negative = inhibition in [16] was -7.15% (inactive); in assay [3], -10.1% (inactive); in assay [11], 7.71% (inactive). Besides, the activity, negative = inhibition in [4] is -6.14% (inactive). The Potency entry in [7], in assay [10], in [13] and in [14] was “inactive” throughout. The call in assay [18] was inactive. For the same compound, the max response in assay [11] (setting [20]) was 3.12%; in [11] (setting [21]), 8.96%.
